Measured values published in PubChem BioAssay (NCATS).
Records with an inconclusive call do not appear. Calls of active or inactive are those of the source. Calls come from the whole dose curve; as a rule, active = well fitted curve in the direction sought with a large enough effect in the signal ratio (not every such curve was filed as active); inconclusive = small, poorly fitted or top-dose-only effect, or effect the other way, or a change in a side signal; inactive = no such curve, though single readings can be large or run the other way; the % refers to the signal ratio.

The molecules below were run against Tyrosine-protein phosphatase non-receptor type substrate 1 (Homo sapiens) + Leukocyte surface antigen CD47 (Homo sapiens) (UniProt P78324+Q08722) (assay: CD47-SIRPalpha protein protein interaction - HTRF assay qHTS validation (AID 1347058)). Conditions: TR-FRET HTRF CD47-His / biotin-SIRPalpha binding, ratio 665/615; series mostly up to 38.3 µM.
Tyrosine-protein phosphatase non-receptor type substrate 1 (Homo sapiens) + Leukocyte surface antigen CD47 (Homo sapiens), sequence (P78324 whole entry, looked up, the tested form may be a part): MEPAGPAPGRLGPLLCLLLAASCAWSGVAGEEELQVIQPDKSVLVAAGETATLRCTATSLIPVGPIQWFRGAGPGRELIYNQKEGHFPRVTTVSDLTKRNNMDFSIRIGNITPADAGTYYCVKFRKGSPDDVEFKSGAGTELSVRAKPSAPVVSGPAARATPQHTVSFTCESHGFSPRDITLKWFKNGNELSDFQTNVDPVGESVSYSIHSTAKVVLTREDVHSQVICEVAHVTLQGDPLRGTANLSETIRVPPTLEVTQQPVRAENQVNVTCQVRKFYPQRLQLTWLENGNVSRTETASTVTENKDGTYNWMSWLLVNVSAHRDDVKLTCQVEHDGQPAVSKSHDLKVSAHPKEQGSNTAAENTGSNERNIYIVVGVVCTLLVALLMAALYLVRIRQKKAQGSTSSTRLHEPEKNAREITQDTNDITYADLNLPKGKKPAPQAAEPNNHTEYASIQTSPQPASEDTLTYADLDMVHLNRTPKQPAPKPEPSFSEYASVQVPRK
Tyrosine-protein phosphatase non-receptor type substrate 1 (Homo sapiens) + Leukocyte surface antigen CD47 (Homo sapiens), sequence (Q08722 whole entry, looked up, the tested form may be a part): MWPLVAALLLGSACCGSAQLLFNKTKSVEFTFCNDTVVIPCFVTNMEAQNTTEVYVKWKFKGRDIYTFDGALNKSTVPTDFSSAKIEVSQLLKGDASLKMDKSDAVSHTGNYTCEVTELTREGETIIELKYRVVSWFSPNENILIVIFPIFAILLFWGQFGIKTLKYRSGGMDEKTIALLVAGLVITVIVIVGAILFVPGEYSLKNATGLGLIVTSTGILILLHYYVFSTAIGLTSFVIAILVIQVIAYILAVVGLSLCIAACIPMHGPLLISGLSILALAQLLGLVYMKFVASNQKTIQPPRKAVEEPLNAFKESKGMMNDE
Description: SIRPalpha is a myeloid cell expressed immunomodulatory receptor that binds the tumor expressed immune checkpoint CD47. Therapeutic disruption of this interaction leads to immune-mediated tumor rejection. This assay was used to quantitate CD47-SIRPalpha binding biochemically and evaluate chemical libraries for novel CD47-SIRPalpha inhibitors. To recapitulate the biological interaction of CD47 and SIRPalpha, we designed expression constructs to produce their recombinant, soluble, extracellular interaction domains. CD47 was produced with an N-terminal 6His tag. SIRPalpha was produced with an N-terminal Avi-Tag for site-specific biotin incorporation. The CD47-SIRPalpha interaction was measured by TR-FRET using affinity tag linked reagents (anti-6His-Eu donor and streptavidin-XL665 acceptor). SIRPalpha without biotin incorporation was used as a positive control inhibitor.
SEQUENCE No. (e.g., 1, 2, 3, etc.); […] (e.g., Cells, Incubation, Reagent, etc.); VALUE and DESCRIPTION.
1a. Reagent. 3 uL CD47-His (12.5 nM) and Anti-His Eu Donor reagent (0.7 nM) added to respective wells in Assay buffer; white/solid bottom high base, med bind 1536-well plates (Greiner 789075)
1b. Reagent. 2 uL Assay buffer negative control for background fluorescence
2. Reagent. 23 nL library compounds (7-pt, 1:4 intraplate titration series) or DMSO control transferred by Pin Tool
3. Centrifuge. Centrifuge plate for 30 s at 1000 RPM
4. Incubation.#Incubate reagents at room temperature for 30 min, protected from light
5. Reagent. 2 uL SIRPalpha-biotin (100 nM) in Assay buffer
6. Incubation.#Incubate reagents at room temperature for 30 min, protected from light
7. Reagent. 1 uL SAV-XL665 (85 nM) acceptor reagent added to respective wells
8. Centrifuge. Centrifuge plate for 30 s at 1000 RPM
9. Incubation. Incubate reagents at room temperature for 30 min, protected from light
10. Detector. Measure Top TR-FRET on EnVision (Eu/APC filter set); calculate ratio Ch1/Ch2
1. Assay buffer composition.#Phosphate buffered saline (PBS; 10 mM Phosphate, 137 mM NaCl, and 2.7 mM KCl; pH 7.4), 0.05% IGEPAL CA-630
2. 23nL of […] library compounds (7 plates) or DMSO vehicle control transferred to 9 Greiner white/solid bottom high base, TC plates in 7 interplate 1:5 titrations (see Yasgar, A. et al. 2008) with Pintool. Two of the 9 plates are DMSO-only in compound field at beginning and end of compound library-treated plates.
10. Detector settings#Mirror = LANCE/DELFIA Dual Enh; Ex. Filter = UV2[TRF] 320; Em. Filter = APC 665; 2nd Em. Filter = Europium 615; Measurement h = 6.5; Ex. light (%) = 100; Delay = […]; Window t = 100 us; No. Seq. windows = 1; Time between flashes = 2000us; No. of flashes = 100; No. of flashes for 2nd detector = 100; Calculation: "Ratio Ch1/Ch2"
`NNC(=O)c1ccc(O)cc1` was tested, and the outcome was “inactive”.
With `COC(=O)N1CCN(C(=O)Cc2ccc(Cl)c(Cl)c2)C(CN2CCCC2)C1` (stereo not given) the outcome was “inactive”.
For `Nc1cc2c(ncn2CCOCP(=O)(O)O)c(=O)[nH]1`, the outcome was “inactive”.
`C[N+](C)(C)CC#CCN1CCCC1=O` was tested, and the outcome was “inactive”.
For `COc1ccc(OC)c(C(O)C(C)N)c1` (stereo not given), the outcome was “inactive”.
In the case of `CCn1cnc2c(Nc3cccc(Cl)c3)nc(N[C@@H]3CCCC[C@@H]3N)nc21`, the outcome was “inactive”.
In the case of `C[N+]1(C)C2CCC1CC(OC(=O)c1c[nH]c3ccccc13)C2` (stereo not given), the outcome was “inactive”.
`Clc1ccc(N2CC3CCC(C2)N3)nn1` was tested, and the outcome was “inactive”.
`C[C@H](Cc1ccc2c(c1)OC(C(=O)O)(C(=O)O)O2)NC[C@H](O)c1cccc(Cl)c1` was tested, and the outcome was “inactive”.
For `c1ccc2cc(CC3=NCCN3)ccc2c1`, the outcome was “inactive”.
For `CC(C)(C)c1cc(C=C(C#N)C#N)cc(C(C)(C)C)c1O`, the outcome was “inactive”.
For `C=CCN1C[C@@H](C)N([C@H](c2ccc(C(=O)N(CC)CC)cc2)c2cccc(OC)c2)C[C@@H]1C`, the outcome was “inactive”.
In the case of `CCCn1c(=O)c2[nH]c(C3CCCC3)nc2n(CCCOC(=O)c2ccc(S(=O)(=O)F)cc2)c1=O`, the outcome was “inactive”.
In the case of `CCCN(CCC)[C@H]1CCc2c(F)ccc(O)c2C1`, the outcome was “inactive”.
For `C[N+](C)(C)CC#CCOC(=O)Nc1cccc(Cl)c1`, the outcome was “inactive”.
In the case of `CNc1ccc2oc(C[C@H]3O[C@@]4(CC[C@H]3C)O[C@H]([C@H](C)C(=O)c3ccc[nH]3)[C@H](C)C[C@H]4C)nc2c1C(=O)O`, the outcome was “inactive”.
`NCC(O)c1cc(O)c(O)cc1F` (stereo not given) was tested, and the outcome was “inactive”.
In the case of `CCCC[N+]1(C)C2CC(OC(=O)[C@H](CO)c3ccccc3)CC1C1OC12` (stereo not given in full), the outcome was “inactive”.
In the case of `C[N+]1(C)CCc2cc3c(cc2[C@H]1[C@@H]1OC(=O)c2c1ccc1c2OCO1)OCO3`, the outcome was “inactive”.
With `N=C(N)c1ccc(CS(=O)(=O)F)cc1` the outcome was “inactive”.
With `Cc1[nH]c2ccc(O)cc2c1CCN` the outcome was “inactive”.
With `CP(=O)(O)C1=CCNCC1` the outcome was “inactive”.
`CC(C)(C)c1o[nH]c(=O)c1CC(N)C(=O)O` (stereo not given) was tested, and the outcome was “inactive”.
For `CCCN1CC[C@@H]2c3cc(O)ccc3CC[C@@H]21`, the outcome was “inactive”.
`CCN1C[C@@]2(COC)C3[C@@H](OC)C4[C@@H]1C3([C@@H]1C[C@]3(O)[C@H](OC(=O)c5ccccc5)[C@@H]1[C@]4(OC(C)=O)[C@@H](O)[C@@H]3OC)[C@H](OC)C[C@H]2O` was tested, and the outcome was “inactive”.
In the case of `CCCN(CCC)C1CCc2cccc(O)c2C1` (stereo not given), the outcome was “inactive”.
`CCCN(CCC)CCc1ccc(O)c(O)c1` was tested, and the outcome was “inactive”.
For `C=CCN1CCC23c4c5ccc(O)c4O[C@H]2C(=O)CC[C@@]3(O)C1C5` (stereo not given in full), the outcome was “inactive”.
In the case of `NCCc1ccc(S(=O)(=O)F)cc1`, the outcome was “inactive”.
`CC(N)Cc1c[nH]c2ccc(O)cc12` (stereo not given) was tested, and the outcome was “inactive”.
In the case of `C#CCN[C@H](C)Cc1ccccc1`, the outcome was “inactive”.
With `CC(C)(C)OC(=O)NC1[C@H]2CNC[C@@H]12` (stereo not given in full) the outcome was “inactive”.
With `C[C@H](N)Cc1cccc(C(F)(F)F)c1` the outcome was “inactive”.
In the case of `NC(=O)CI`, the outcome was “inactive”.
For `CC(Cc1ccc(OCC(=O)O)cc1)NCC(O)c1cccc(Cl)c1` (stereo not given), the outcome was “inactive”.
For `CC(=O)NBr`, the outcome was “inactive”.
For `CN(C(=O)Cc1ccc(Cl)c(Cl)c1)C(CN1CCCC1)c1cccc(OCC(=O)O)c1` (stereo not given), the outcome was “inactive”.
With `NCCc1c[nH]c2ccc(C(N)=O)cc12` the outcome was “inactive”.
For `CCCN(CCC)[C@@H]1CCc2cccc(O)c2C1`, the outcome was “inactive”.
With `C[N+]1(C)CCOC(O)(c2ccc(-c3ccc(C4(O)C[N+](C)(C)CCO4)cc3)cc2)C1` (stereo not given) the outcome was “inactive”.
